The campaign covered roughly 5,500 compounds. About 2,000 (36%) were called active. About 18% were inconclusive and are not listed. Rule as the data show it: active = normalized growth mostly below about 0.91 (no sharp cut-off); inconclusive = no clear call, values can overlap the other calls; inactive = mostly above about 0.92. The list shows a part of the results. *1 amine or outer side, *2 acyl side, *3 side chain or, on linkers, in order; H or OH if unused. Where a SMILES comes first, the peptide text is derived from it. Bridges are numbered along the chain shown (N, C = ends). [ ]: non-standard residue; d: D form. The star is where a group is joined. ξ: configuration not given here. ΔAla(E,3-NHCONH2) = NC(=O)N/C=C(/N)C(=O)O; X2 = NC1=NCCC(C(N[*:1])C(=O)[*:2])N1; ξβ3hOrn = NCCCC(N)CC(=O)*; Dap = NC[CH](N)C(=O)O
Experiment: chemical genetic growth profiling, strain panel (AID 1159580);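 also: tested at 20 µM; growth read once vehicle control cultures reached saturation at 30 °C; 1 = growth at the plate median or of vehicle wells; lower values mean less growth of the strain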
Settings: growth OD

Measured: normalized growth

NCCCC(N)CC(=O)NCC1NC(=O)C(CO)NC(=O)C(N)CNC(=O)C(C2CCN=C(N)N2)NC(=O)/C(=C\NC(N)=O)NC1=O (stereo not drawn) (H-[Dap]S[Dap](ξβ3hOrn)[ΔAla(E,3-NHCONH2)][X2]; lactam 1-C; configuration not given here)
inactive: S. cerevisiae deletion strains, locus YJR066W, strain TOR1, stronger effect = lower value 0.98 | S. cerevisiae deletion strains, locus YKL009W, strain mrt4, stronger effect = lower value 1.03 | S. cerevisiae deletion strains, locus YKL068W, stronger effect = lower value 1.01 | S. cerevisiae deletion strains, locus YKL085W, strain MDH1 (second series), stronger effect = lower value 1 | S. cerevisiae deletion strains, locus YKL085W, strain MDH1, stronger effect = lower value 1 | S. cerevisiae deletion strains, locus YKL160W, strain elf1, stronger effect = lower value 1.02 | S. cerevisiae deletion strains, locus YKR001C, strain vps1, stronger effect = lower value 1.01 | S. cerevisiae deletion strains, locus YKR026C, strain gcn3, stronger effect = lower value 1.01 | S. cerevisiae deletion strains, locus YKR091W, strain srl3, stronger effect = lower value 1 | S. cerevisiae deletion strains, locus YLL001W, strain dnm1, stronger effect = lower value 1.04 | S. cerevisiae deletion strains, locus YLL026W, stronger effect = lower value 1.04 | S. cerevisiae deletion strains, locus YLL041C, strain sdh2, stronger effect = lower value 1.02 | S. cerevisiae deletion strains, locus YLR027C, strain aat2, stronger effect = lower value 1.05 | S. cerevisiae deletion strains, locus YLR039C, strain RIC1, stronger effect = lower value 1.01 | S. cerevisiae deletion strains, locus YLR058C, strain SHM2, stronger effect = lower value 1.01 | S. cerevisiae deletion strains, locus YLR102C, strain apc9, stronger effect = lower value 1.02 | S. cerevisiae deletion strains, locus YLR113W, strain HOG1, stronger effect = lower value 1.05 | S. cerevisiae deletion strains, locus YLR221C, strain rsa3, stronger effect = lower value 0.993 | S. cerevisiae deletion strains, locus YLR258W, strain gsy2, stronger effect = lower value 1 | S. cerevisiae deletion strains, locus YLR262C, strain YPT6 (second series), stronger effect = lower value 1.03 | S. cerevisiae deletion strains, locus YLR262C, strain YPT6, stronger effect = lower value 1.04 | S. cerevisiae deletion strains, locus YLR268W, strain sec22, stronger effect = lower value 1.03 | S. cerevisiae deletion strains, locus YLR320W, strain mms22, stronger effect = lower value 0.989 | S. cerevisiae deletion strains, locus YLR330W, strain CHS5, stronger effect = lower value 1 | S. cerevisiae deletion strains, locus YLR342W, strain FKS1 (second series), stronger effect = lower value 1.01 | S. cerevisiae deletion strains, locus YLR342W, strain FKS1, stronger effect = lower value 1.03 | S. cerevisiae deletion strains, locus YLR357W, strain rsc2, stronger effect = lower value 1 | S. cerevisiae deletion strains, locus YLR370C, strain arc18, stronger effect = lower value 1.04 | S. cerevisiae deletion strains, locus YLR371W, strain rom2, stronger effect = lower value 0.999 | S. cerevisiae deletion strains, locus YLR384C, strain iki3, stronger effect = lower value 1.02 | S. cerevisiae deletion strains, locus YLR418C, strain cdc73, stronger effect = lower value 0.995 | S. cerevisiae deletion strains, locus YML016C, strain PPZ1, stronger effect = lower value 1 | S. cerevisiae deletion strains, locus YML032C, strain rad52, stronger effect = lower value 1.02 | S. cerevisiae deletion strains, locus YML120C, strain ndi1, stronger effect = lower value 1.05 | S. cerevisiae deletion strains, locus YML124C, strain tub3, stronger effect = lower value 1.01 | S. cerevisiae deletion strains, locus YMR058W, strain fet3, stronger effect = lower value 1.03 | S. cerevisiae deletion strains, locus YMR078C, strain ctf18, stronger effect = lower value 1.03 | S. cerevisiae deletion strains, locus YMR125W, strain sto1, stronger effect = lower value 0.993 | S. cerevisiae deletion strains, locus YMR129W, stronger effect = lower value 1.02 | S. cerevisiae deletion strains, locus YMR205C, strain PFK2, stronger effect = lower value 1.04 | S. cerevisiae deletion strains, locus YMR223W, strain ubp8, stronger effect = lower value 1.03 | S. cerevisiae deletion strains, locus YMR231W, strain pep5, stronger effect = lower value 1 | S. cerevisiae deletion strains, locus YMR263W, strain SAP30, stronger effect = lower value 1 | S. cerevisiae deletion strains, locus YMR307W, strain GAS1, stronger effect = lower value 1.06 | S. cerevisiae deletion strains, locus YNL067W, strain RPL9B, stronger effect = lower value 1.01 | S. cerevisiae deletion strains, locus YNL071W, strain lat1, stronger effect = lower value 0.994 | S. cerevisiae deletion strains, locus YNL183C, strain NPR1, stronger effect = lower value 0.988 | S. cerevisiae deletion strains, locus YNL209W, strain ssb2, stronger effect = lower value 0.998 | S. cerevisiae deletion strains, locus YNL233W, strain BNI4, stronger effect = lower value 0.974 | S. cerevisiae deletion strains, locus YNL248C, strain rpa49, stronger effect = lower value 0.98 | S. cerevisiae deletion strains, locus YNL250W, strain rad50, stronger effect = lower value 1.02 | S. cerevisiae deletion strains, locus YNL271C, strain bni1, stronger effect = lower value 1.03 | S. cerevisiae deletion strains, locus YNL298W, strain CLA4, stronger effect = lower value 1.03 | S. cerevisiae deletion strains, locus YNL307C, strain MCK1, stronger effect = lower value 1.03 | S. cerevisiae deletion strains, locus YNL322C, strain KRE1 (second series), stronger effect = lower value 1.02 | S. cerevisiae deletion strains, locus YNL322C, strain KRE1, stronger effect = lower value 1 | S. cerevisiae deletion strains, locus YNR049C, strain mso1, stronger effect = lower value 1.01 | S. cerevisiae deletion strains, locus YNR052C, strain pop2, stronger effect = lower value 1.01 | S. cerevisiae deletion strains, locus YOL012C, strain htz1 2.02 | S. cerevisiae deletion strains, locus YOL147C, strain pex11, stronger effect = lower value 1.01 | S. cerevisiae deletion strains, locus YOR001W, strain rrp6, stronger effect = lower value 1.03 | S. cerevisiae deletion strains, locus YOR061W, strain CKA2, stronger effect = lower value 1.01 | S. cerevisiae deletion strains, locus YOR069W, strain VPS5, stronger effect = lower value 1 | S. cerevisiae deletion strains, locus YOR070C, strain gyp1, stronger effect = lower value 0.994 | S. cerevisiae deletion strains, locus YOR080W, strain dia2, stronger effect = lower value 1.03 | S. cerevisiae deletion strains, locus YOR083W, strain WHI5, stronger effect = lower value 1.02 | S. cerevisiae deletion strains, locus YOR106W, strain vam3, stronger effect = lower value 1.04 | S. cerevisiae deletion strains, locus YOR136W, strain idh2, stronger effect = lower value 1.01 | S. cerevisiae deletion strains, locus YOR144C, strain elg1, stronger effect = lower value 1.02 | S. cerevisiae deletion strains, locus YOR184W, strain ser1, stronger effect = lower value 1.02 | S. cerevisiae deletion strains, locus YOR231W, strain MKK1, stronger effect = lower value 1.03 | S. cerevisiae deletion strains, locus YOR265W, strain rbl2, stronger effect = lower value 1.02 | S. cerevisiae deletion strains, locus YOR270C, strain vph1, stronger effect = lower value 1.09 | S. cerevisiae deletion strains, locus YOR290C, strain snf2, stronger effect = lower value 0.981 | S. cerevisiae deletion strains, locus YOR316C, strain cot1, stronger effect = lower value 1.05 | S. cerevisiae deletion strains, locus YPL051W, strain arl3, stronger effect = lower value 1.01 | S. cerevisiae deletion strains, locus YPL055C, strain LGE1, stronger effect = lower value 1.03 | S. cerevisiae deletion strains, locus YPL078C, strain atp4, stronger effect = lower value 1.06 | S. cerevisiae deletion strains, locus YPL106C, strain sse1, stronger effect = lower value 0.997 | S. cerevisiae deletion strains, locus YPL240C, strain hsp82, stronger effect = lower value 1.01 | S. cerevisiae deletion strains, locus YPL256C, strain CLN2, stronger effect = lower value 1.04 | S. cerevisiae deletion strains, locus YPR119W, strain clb2, stronger effect = lower value 1 | S. cerevisiae deletion strains, locus YPR141C, strain kar3, stronger effect = lower value 1.01 | S. cerevisiae deletion strains, locus YPR163C, strain tif3, stronger effect = lower value 1.02 | S. cerevisiae deletion strains, locus YPR167C, strain met16, stronger effect = lower value 1.01 | S. cerevisiae deletion strains, strain wtn01, stronger effect = lower value 1.04 | S. cerevisiae strains, strain wild type, stronger effect = lower value 1

Reference: PubChem BioAssay AID1159580 (chemical genetic matrix, 2015)
